# In article PMC7862700, “An all-to-all approach to the identification of sequence-specific readers for epigenetic DNA modifications on cytosine”:
# Experiments:
# Assay in all cases: DAPPL (digital affinity profiling via proximity ligation, sequencing); 10 mM Tris-HCl pH 7.5, 50 mM NaCl, 1 mM DTT, 4% glycerol, room temperature, 30 min; GST-TFs on glutathione beads, 16-mer random dsDNA library, 0.1% formaldehyde crosslink after washing; high values mean tight binding
# Conditions in all cases: protein: recombinant; tags: N-terminal GST; dsDNA, one strand shown
# FLI1 = target: T1, FLI1 (Homo sapiens, UniProt Q01543 1-452)
# T1 sequence: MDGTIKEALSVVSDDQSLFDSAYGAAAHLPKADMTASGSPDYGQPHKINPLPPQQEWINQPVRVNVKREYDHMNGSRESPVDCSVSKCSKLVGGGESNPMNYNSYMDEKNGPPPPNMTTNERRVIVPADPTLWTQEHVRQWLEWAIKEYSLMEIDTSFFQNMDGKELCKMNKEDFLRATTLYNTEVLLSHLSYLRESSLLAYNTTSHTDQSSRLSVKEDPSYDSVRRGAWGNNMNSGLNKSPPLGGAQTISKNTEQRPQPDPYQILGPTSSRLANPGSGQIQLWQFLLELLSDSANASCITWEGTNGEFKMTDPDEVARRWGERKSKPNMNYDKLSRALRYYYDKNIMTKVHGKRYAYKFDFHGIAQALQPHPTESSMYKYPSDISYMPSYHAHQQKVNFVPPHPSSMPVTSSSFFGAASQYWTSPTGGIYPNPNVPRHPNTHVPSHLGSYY
# Procedure, shortened: (§1)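 Pools were built from human transcription factors expressed in yeast as GST fusions, captured on glutathione beads and DNA-barcoded, along with a tag-only sample. Incubation with 200 nmole of a 16-mer random double-stranded DNA library lasted 30 min at room temperature in Tris/NaCl/DTT/glycerol buffer, and was followed by washing, 0.1% formaldehyde crosslinking, proximity ligation, PCR amplification and Illumina NextSeq500 sequencing. Binding signal is the quotient of each hexamer's read frequency for a factor and its frequency for the tag-only sample.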
# GABPA = target: T2, GABPA (Homo sapiens, UniProt Q06546 1-454)
# T2 sequence: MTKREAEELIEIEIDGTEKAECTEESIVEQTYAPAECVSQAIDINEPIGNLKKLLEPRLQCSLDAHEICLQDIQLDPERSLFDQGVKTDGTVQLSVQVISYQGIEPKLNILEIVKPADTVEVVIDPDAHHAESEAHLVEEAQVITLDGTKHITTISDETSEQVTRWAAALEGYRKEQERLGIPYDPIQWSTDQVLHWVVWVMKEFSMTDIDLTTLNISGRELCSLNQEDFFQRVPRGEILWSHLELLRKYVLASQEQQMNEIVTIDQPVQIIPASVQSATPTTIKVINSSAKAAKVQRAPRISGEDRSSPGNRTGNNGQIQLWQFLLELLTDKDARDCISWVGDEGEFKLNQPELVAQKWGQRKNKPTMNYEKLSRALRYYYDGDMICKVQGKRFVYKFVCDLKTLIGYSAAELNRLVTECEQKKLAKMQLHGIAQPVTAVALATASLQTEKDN
# Procedure, shortened: as §1
# ERG = target: T3, ERG (Homo sapiens, UniProt P11308 1-479)
# T3 sequence: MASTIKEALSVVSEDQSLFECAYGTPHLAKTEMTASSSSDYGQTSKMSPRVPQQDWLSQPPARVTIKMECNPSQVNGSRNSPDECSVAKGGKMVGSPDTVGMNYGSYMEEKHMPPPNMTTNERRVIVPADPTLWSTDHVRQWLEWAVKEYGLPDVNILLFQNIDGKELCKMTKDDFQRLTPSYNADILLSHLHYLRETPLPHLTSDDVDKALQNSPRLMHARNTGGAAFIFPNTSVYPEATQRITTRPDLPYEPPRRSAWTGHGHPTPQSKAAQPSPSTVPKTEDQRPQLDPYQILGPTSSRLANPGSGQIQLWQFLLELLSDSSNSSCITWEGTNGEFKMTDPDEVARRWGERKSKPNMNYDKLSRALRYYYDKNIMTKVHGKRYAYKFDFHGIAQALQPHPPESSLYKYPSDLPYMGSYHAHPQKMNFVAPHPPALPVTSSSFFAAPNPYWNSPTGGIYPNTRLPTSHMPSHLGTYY
# Procedure, shortened: as §1
# ELF1 = ELF1 (Homo sapiens, UniProt P32519 1-619)
# Procedure, shortened: as §1
# SPI1 = SPI1 (Homo sapiens, UniProt P17947 1-270)
# Procedure, shortened: as §1
# ETV5 = ETV5 (Homo sapiens, UniProt P41161 1-510)
# Procedure, shortened: as §1
# ELF4 = ELF4 (Homo sapiens, UniProt Q99607 1-663)
# Procedure, shortened: as §1
# ETV2 = target: T4, ETV2 (Homo sapiens, UniProt O00321 1-342)
# T4 sequence: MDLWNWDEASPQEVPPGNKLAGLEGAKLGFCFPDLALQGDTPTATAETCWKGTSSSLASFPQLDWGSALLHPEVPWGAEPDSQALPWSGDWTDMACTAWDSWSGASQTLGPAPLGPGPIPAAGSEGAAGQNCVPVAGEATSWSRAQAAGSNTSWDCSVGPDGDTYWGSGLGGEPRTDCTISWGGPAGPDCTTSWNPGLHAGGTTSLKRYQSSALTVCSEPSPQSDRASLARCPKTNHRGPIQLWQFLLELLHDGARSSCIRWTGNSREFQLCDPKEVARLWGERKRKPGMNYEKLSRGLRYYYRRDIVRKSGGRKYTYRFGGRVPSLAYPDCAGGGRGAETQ
# Procedure, shortened: as §1
# ELF3 = target: T5, ELF3 (Homo sapiens, UniProt P78545 1-371)
# T5 sequence: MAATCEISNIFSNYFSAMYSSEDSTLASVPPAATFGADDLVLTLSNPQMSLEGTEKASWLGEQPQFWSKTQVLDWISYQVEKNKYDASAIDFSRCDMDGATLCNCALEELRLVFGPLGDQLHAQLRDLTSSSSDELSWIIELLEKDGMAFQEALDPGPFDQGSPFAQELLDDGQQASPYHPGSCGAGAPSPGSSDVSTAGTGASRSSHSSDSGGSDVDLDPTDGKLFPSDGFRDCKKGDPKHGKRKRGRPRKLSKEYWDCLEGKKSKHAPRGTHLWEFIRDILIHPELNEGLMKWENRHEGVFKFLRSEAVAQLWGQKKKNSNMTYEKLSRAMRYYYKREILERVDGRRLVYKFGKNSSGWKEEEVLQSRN
# Procedure, shortened: as §1
# ETV1 = ETV1 (Homo sapiens, UniProt P50549 1-477)
# Procedure, shortened: as §1
# ETS2 = target: T6, ETS2 (Homo sapiens, UniProt P15036 1-469)
# T6 sequence: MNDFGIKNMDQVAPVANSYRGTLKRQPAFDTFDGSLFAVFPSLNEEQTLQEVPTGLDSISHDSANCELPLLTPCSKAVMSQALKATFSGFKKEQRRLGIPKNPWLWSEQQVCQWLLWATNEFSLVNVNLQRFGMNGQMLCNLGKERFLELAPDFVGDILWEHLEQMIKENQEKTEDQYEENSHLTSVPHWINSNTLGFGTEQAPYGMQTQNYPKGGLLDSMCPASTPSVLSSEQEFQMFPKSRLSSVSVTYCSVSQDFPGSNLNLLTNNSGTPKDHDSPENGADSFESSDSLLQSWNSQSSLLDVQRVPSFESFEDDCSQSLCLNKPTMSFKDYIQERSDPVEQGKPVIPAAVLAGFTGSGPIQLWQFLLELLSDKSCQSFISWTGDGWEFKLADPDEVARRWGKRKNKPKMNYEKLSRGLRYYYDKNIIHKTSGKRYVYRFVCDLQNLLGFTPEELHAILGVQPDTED
# Procedure, shortened: as §1
# ETV3 = target: T7, ETV3 (Homo sapiens, UniProt P41162-2 1-143)
# T7 sequence: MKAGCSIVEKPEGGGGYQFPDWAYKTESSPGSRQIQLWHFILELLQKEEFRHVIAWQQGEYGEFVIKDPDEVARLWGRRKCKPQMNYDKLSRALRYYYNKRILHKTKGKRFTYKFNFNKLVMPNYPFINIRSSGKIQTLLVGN
# Procedure, shortened: as §1
# EHF = target: T8, EHF (Homo sapiens, UniProt Q9NZC4 1-300)
# T8 sequence: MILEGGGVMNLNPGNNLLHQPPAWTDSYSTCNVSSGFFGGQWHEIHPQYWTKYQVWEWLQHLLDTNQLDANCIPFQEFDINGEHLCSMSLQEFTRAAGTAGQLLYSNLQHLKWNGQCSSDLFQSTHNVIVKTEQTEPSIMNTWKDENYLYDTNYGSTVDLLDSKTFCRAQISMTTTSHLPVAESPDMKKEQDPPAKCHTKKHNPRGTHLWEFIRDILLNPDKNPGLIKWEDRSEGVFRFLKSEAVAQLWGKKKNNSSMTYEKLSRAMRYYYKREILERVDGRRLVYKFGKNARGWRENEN
# Procedure, shortened: as §1
# ELK3 = target: T9, ELK3 (Homo sapiens, UniProt P41970 1-407)
# T9 sequence: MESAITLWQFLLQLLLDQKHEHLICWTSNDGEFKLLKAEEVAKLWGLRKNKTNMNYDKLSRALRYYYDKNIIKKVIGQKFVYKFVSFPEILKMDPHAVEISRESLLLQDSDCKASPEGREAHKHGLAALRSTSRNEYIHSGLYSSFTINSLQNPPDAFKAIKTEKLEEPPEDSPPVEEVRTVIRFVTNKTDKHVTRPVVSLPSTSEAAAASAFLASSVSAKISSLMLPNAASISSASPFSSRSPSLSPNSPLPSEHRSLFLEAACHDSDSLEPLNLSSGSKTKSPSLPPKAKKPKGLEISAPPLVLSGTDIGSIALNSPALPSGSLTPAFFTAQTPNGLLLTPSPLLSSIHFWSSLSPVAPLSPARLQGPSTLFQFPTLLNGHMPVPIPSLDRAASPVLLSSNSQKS
# Procedure, shortened: as §1
# ERF = target: T10, ERF (Homo sapiens, UniProt P50548 1-548)
# T10 sequence: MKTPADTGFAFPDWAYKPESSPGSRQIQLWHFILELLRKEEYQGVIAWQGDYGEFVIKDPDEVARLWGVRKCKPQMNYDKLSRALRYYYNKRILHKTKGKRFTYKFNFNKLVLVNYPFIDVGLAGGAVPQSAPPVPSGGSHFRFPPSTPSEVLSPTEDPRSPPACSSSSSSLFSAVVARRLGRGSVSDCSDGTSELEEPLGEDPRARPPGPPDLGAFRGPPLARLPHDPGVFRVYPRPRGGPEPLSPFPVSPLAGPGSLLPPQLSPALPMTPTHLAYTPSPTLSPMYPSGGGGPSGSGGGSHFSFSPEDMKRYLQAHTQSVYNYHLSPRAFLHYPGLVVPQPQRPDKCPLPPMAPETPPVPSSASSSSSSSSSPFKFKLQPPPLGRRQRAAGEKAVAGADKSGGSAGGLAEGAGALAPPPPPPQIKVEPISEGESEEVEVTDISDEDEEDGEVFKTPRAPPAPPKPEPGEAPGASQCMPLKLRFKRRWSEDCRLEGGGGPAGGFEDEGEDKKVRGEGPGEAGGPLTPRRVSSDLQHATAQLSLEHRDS
# Procedure, shortened: as §1
# ETV3L = target: T11, ETV3L (Homo sapiens, UniProt Q6ZN32 1-361)
# T11 sequence: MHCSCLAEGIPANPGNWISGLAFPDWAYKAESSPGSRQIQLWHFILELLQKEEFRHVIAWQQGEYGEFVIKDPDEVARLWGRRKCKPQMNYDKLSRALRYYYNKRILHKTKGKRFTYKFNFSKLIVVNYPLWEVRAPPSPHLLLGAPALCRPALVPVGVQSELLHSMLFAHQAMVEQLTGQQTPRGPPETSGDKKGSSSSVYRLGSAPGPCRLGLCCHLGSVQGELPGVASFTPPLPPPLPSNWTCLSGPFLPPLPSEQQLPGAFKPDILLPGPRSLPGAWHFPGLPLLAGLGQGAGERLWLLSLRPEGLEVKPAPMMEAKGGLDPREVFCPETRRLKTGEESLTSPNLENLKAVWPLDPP
# Procedure, shortened: as §1
# ETV7 = target: T12, ETV7 (Homo sapiens, UniProt Q9Y603 1-341)
# T12 sequence: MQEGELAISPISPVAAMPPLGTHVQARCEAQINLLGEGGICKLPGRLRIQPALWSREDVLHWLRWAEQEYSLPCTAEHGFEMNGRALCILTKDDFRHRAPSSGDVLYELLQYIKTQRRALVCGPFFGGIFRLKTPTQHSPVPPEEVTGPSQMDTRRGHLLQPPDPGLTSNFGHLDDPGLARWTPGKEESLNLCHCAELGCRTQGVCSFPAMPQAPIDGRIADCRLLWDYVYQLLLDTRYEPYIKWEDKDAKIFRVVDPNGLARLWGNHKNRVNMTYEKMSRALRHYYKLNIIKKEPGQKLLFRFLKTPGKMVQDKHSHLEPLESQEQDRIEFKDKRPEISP
# Procedure, shortened: as §1
# ETV6 = ETV6 (Homo sapiens, UniProt P41212 1-452)
# Procedure, shortened: as §1
# Sequence of ELF1 (P32519 whole entry): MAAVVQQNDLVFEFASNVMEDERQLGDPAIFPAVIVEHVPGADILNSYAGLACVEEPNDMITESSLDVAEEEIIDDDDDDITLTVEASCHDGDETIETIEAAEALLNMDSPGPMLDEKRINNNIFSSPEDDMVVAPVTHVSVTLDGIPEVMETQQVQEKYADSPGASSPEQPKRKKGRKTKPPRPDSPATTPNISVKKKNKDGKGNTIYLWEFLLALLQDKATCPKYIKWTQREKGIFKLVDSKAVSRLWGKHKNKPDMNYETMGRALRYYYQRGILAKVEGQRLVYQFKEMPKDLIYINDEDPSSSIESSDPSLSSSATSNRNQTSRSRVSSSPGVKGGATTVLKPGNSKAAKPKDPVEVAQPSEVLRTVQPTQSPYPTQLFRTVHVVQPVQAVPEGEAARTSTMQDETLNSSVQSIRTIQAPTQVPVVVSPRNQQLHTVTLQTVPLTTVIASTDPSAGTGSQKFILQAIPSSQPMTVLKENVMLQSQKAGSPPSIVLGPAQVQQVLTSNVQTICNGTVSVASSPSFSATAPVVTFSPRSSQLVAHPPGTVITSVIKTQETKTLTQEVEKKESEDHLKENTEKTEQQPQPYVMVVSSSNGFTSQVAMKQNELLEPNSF
# Sequence of ELF4 (Q99607 whole entry): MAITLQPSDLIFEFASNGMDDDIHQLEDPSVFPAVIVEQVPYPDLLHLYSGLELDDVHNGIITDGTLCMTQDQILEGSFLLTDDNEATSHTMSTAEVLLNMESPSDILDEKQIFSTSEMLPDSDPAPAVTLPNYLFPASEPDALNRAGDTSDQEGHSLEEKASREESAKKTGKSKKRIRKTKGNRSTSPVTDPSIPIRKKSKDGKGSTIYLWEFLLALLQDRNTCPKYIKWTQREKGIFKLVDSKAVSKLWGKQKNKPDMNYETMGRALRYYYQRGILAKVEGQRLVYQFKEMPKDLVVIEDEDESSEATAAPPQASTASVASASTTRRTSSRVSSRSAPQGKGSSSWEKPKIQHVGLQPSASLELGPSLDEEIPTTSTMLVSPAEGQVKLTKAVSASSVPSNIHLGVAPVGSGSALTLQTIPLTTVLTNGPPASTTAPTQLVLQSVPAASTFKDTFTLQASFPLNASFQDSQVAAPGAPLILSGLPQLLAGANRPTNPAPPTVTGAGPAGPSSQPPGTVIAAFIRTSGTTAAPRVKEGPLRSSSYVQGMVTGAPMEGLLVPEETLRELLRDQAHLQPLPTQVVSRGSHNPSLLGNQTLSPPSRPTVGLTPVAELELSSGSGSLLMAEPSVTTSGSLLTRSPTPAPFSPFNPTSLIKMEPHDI
# Sequence of ETV1 (P50549 whole entry): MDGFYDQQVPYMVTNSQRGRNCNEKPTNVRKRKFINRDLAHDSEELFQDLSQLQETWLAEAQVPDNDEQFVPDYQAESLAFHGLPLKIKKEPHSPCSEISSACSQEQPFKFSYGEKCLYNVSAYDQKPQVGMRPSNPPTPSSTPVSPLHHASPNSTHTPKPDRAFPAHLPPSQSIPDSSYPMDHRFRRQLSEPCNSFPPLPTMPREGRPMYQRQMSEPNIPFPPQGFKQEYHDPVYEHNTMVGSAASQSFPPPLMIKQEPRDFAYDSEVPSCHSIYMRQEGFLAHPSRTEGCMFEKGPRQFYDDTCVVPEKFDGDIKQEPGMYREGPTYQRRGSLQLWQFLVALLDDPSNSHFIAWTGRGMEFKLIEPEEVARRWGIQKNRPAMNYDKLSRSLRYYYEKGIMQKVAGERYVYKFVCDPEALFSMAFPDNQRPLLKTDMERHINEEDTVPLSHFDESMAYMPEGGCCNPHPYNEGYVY
# Sequence of ETV5 (P41161 whole entry): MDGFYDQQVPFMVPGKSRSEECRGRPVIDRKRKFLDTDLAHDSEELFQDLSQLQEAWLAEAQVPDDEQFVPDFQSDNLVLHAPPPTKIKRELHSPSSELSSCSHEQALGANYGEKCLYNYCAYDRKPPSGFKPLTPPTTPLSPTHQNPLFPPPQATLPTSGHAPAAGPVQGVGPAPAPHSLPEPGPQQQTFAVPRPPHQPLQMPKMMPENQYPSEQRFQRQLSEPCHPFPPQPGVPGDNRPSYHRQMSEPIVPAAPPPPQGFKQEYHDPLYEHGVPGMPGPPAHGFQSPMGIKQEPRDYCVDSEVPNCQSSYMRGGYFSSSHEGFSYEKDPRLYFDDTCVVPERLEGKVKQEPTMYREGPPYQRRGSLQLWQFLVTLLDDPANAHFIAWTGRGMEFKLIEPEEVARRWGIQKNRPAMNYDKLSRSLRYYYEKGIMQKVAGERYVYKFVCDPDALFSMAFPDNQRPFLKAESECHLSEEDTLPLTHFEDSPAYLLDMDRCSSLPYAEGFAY
# Sequence of ETV6 (P41212 whole entry): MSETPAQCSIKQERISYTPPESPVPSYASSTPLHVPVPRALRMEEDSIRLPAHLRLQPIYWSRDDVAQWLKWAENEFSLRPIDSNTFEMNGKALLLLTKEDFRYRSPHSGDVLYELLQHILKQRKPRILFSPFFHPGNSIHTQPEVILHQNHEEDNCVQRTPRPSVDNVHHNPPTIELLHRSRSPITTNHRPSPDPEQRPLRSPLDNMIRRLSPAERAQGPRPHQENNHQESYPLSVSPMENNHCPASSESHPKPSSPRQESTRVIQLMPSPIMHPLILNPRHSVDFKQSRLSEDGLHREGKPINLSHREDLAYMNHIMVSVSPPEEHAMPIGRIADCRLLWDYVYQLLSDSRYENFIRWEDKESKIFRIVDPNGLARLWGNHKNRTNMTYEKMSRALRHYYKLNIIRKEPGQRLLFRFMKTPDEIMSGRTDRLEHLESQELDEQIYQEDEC
Sequence,binding signal (FLI1),binding signal (GABPA),binding signal (ERG),binding signal (ELF1),binding signal (SPI1),binding signal (ETV5),binding signal (ELF4),binding signal (ETV2),binding signal (ELF3),binding signal (ETV1),binding signal (ETS2),binding signal (ETV3),binding signal (EHF),binding signal (ELK3),binding signal (ERF),binding signal (ETV3L),binding signal (ETV7),binding signal (ETV6)
GGCCCC,"1.02 fold enrichment (6-mer frequency, TF over GST control)","1.03 fold enrichment (6-mer frequency, TF over GST control)","1.04 fold enrichment (6-mer frequency, TF over GST control)","1.02 fold enrichment (6-mer frequency, TF over GST control)","1.03 fold enrichment (6-mer frequency, TF over GST control)","1.02 fold enrichment (6-mer frequency, TF over GST control)","1 fold enrichment (6-mer frequency, TF over GST control)","1.13 fold enrichment (6-mer frequency, TF over GST control)","1.02 fold enrichment (6-mer frequency, TF over GST control)","1.03 fold enrichment (6-mer frequency, TF over GST control)","1.03 fold enrichment (6-mer frequency, TF over GST control)","1.05 fold enrichment (6-mer frequency, TF over GST control)",,,,,,
GTTACG,"1.08 fold enrichment (6-mer frequency, TF over GST control)","1.01 fold enrichment (6-mer frequency, TF over GST control)","1.01 fold enrichment (6-mer frequency, TF over GST control)","1.07 fold enrichment (6-mer frequency, TF over GST control)","1.01 fold enrichment (6-mer frequency, TF over GST control)","1.03 fold enrichment (6-mer frequency, TF over GST control)","1.02 fold enrichment (6-mer frequency, TF over GST control)","1.22 fold enrichment (6-mer frequency, TF over GST control)",,"1.07 fold enrichment (6-mer frequency, TF over GST control)","1.06 fold enrichment (6-mer frequency, TF over GST control)","1.04 fold enrichment (6-mer frequency, TF over GST control)","1.03 fold enrichment (6-mer frequency, TF over GST control)","1.01 fold enrichment (6-mer frequency, TF over GST control)","1.06 fold enrichment (6-mer frequency, TF over GST control)","1.14 fold enrichment (6-mer frequency, TF over GST control)","1.02 fold enrichment (6-mer frequency, TF over GST control)","1.09 fold enrichment (6-mer frequency, TF over GST control)"
